Test [1] concerns XIP peptide (Xip251-270) binding. Briefly: XIP fragment 251-270 binding compounds – biochemical, small-molecule microarray, fluorescence 635/667 nm, 0.1 µg/mL protein, primary screen (AID 1182). The note with it: fluorescent protein binding, 635 nm, higher = more signal, called active from +8 up or from −8 down.
In another test the test system is XIP peptide (Xip251-270). As to the kind of experiment: compounds binding XIP fragment 251-270 – biochemical, small-molecule microarray, fluorescence 635/667 nm, 0.5 µg/mL protein, primary screen (AID 1183). The note with it: fluorescence 635 nm, higher = more signal.
Test [2] is described as follows: blood-stage malaria parasite viability loss – strain 3D7, DAPI fluorescence, 100 nL, primary screen (AID 1184).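 Further: parasites grown inside human red blood cells in medium with human serum.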 The note with it: P. falciparum 3D7 growth, 3 d, higher = more signal.
For test [3], the target named is Homeobox protein Hox-A13 (Mus musculus) (UniProt Q62424). As to the kind of experiment: disruptors of Hoxa13 oligonucleotide interaction – biochemical, fluorescence polarization, labeled oligonucleotide, primary screen (AID 1185). The note with it: Hoxa13:DNA binding, 15 min, higher = more signal, called active from +8 up or from −8 down. (Polarisation of emitted light reports the rotation of a fluorescent probe.)
Sequence of Homeobox protein Hox-A13 (Mus musculus) (Q62424 whole entry, looked up): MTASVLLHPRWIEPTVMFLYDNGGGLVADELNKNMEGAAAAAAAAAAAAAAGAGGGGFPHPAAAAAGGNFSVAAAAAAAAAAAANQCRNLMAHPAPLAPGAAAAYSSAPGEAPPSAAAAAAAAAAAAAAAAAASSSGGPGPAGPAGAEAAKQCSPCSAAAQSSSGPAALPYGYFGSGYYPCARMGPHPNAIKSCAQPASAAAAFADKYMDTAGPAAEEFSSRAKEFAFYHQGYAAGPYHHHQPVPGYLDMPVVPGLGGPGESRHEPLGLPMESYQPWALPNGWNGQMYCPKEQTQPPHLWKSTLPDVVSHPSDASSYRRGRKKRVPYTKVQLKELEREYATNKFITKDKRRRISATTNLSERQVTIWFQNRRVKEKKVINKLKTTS

From PubChem BioAssay come the findings set out here.

Activity calls are given as the source filed them.

In the case of `COC(=O)[C@@H]1CCCN1C(=O)[C@@H](C)CO`, the composite z-score was 0.446 (inactive) in test [1] and 0.0063 in the test on XIP peptide (Xip251-270). Moreover, the z-score is -1.35 in test [2] and 1.64 (inactive) in test [3].

Turning to `O=C1C[C@@H](O)[C@@H](O)[C@@H]2[C@@H]3C(=O)N(c4cccc(Oc5ccccc5)c4)C(=O)[C@@H]3CC[C@@H]12`, the composite z-score was -0.0811 (inactive) in test [1] and 0.726 in the test on XIP peptide (Xip251-270). Besides, the results for the z-score in test [2] and in test [3] were -0.61 and -4.11 (inactive), respectively.

As for `CCOC(=O)[C@H](Cc1ccccc1)NC(=O)CCC1CC(OC(=O)NCc2ccc3c(c2)OCO3)CC2(CCCC(COC(=O)NCc3ccccc3)O2)O1` (some centres not stated), the composite z-score is -0.148 (inactive) in test [1] and 0.389 in the test with XIP peptide (Xip251-270). Moreover, the z-score in test [2] was -1.76; in test [3], -0.513 (inactive).

As for `CCOC(=O)NN=C1C[C@@H](O)[C@@H](O)[C@@H]2[C@@H]3C(=O)N(C4CCCCC4)C(=O)[C@@H]3CC[C@@H]12`, the composite z-score in test [1] was 0.311 (inactive); in the test with XIP peptide (Xip251-270), 0.101. Also, the z-score was 1.51 in test [2] and -0.86 (inactive) in test [3].

Regarding `C[C@@H](c1ccccc1)N1C(=O)[C@H]2[C@H]3[C@H](O)[C@H](O)CC(=NOC[C@@H](O)COCc4ccco4)[C@@H]3CC[C@H]2C1=O`, the composite z-score in test [1] is -0.201 (inactive); in the test on XIP peptide (Xip251-270), -0.287. The z-score is -0.842 in test [2] and -1.25 (inactive) in test [3].

With `c1ccc(C2NCCc3c2[nH]c2ccccc32)cc1` (configuration not stated), the composite z-score in test [1] was 0.657 (inactive); with XIP peptide (Xip251-270), 0.4. The z-score was -0.811 in test [2] and -0.654 (inactive) in test [3].

`CC(C)=CCCC(C)=CCON=C1[C@H]2CCn3c(=O)n(C)c(=O)n3[C@H]2[C@H](O)[C@@H]2O[C@H]12`: the composite z-score in test [1] was 0.258 (inactive); in the test on XIP peptide (Xip251-270) it was 0.246. Besides, the figures for the z-score in test [2] and in test [3] were -1.55 and -0.682 (inactive), respectively.

With `COC(=O)CC=C[C@@H](C)[C@H](OC)c1ccccc1Br`, the composite z-score is -0.575 (inactive) in test [1] and -0.412 in the test on XIP peptide (Xip251-270). Also, the z-score in test [2] was 0.805; in test [3], -0.0487 (inactive).

Regarding `C[C@@H]1CC[C@H]2C(=O)O[C@H](COc3ccc(C(C)(C)C)cc3)CN2[C@H]1c1ccc(Br)cc1`, the composite z-score in test [1] was -0.418 (inactive); in the test with XIP peptide (Xip251-270), 0.769. The results for the z-score in test [2] and in test [3] were -0.407 and 1.23 (inactive), respectively.

In the case of `COC(=O)[C@H](C)NC(=O)CCC1CC(OC(=O)NCCc2ccc(F)cc2)CC2(CCCC(COC(=O)NCC(c3ccccc3)c3ccccc3)O2)O1` (some centres not stated), the values for the composite z-score (in test [1]; in the test on XIP peptide (Xip251-270)) were 0.477 (inactive) and 0.577, respectively. Besides, the z-score was -1.32 in test [2] and -4.47 (inactive) in test [3].

On to `C#CCCCON=C1C[C@@H](O)[C@@H](O)[C@@H]2[C@@H]3C(=O)N([C@@H](C)c4ccccc4)C(=O)[C@@H]3CC[C@H]12`, for which the composite z-score in test [1] was -0.396 (inactive); in the test with XIP peptide (Xip251-270), 0.164. For the same molecule, the z-score in test [2] is -1.46; in test [3], -2.2 (inactive).

On to `CCCCc1nc2c(c3c1C[C@H](C)OC3)CN(CCC(C)C)CC2`, for which the composite z-score in test [1] was 0.172 (inactive); in the test with XIP peptide (Xip251-270), 0.715. The z-score in test [2] is -0.522; in test [3], -5.63 (inactive).

Regarding `O=C1C[C@@H](O)[C@@H](O)[C@@H]2[C@@H]3C(=O)N(Cc4ccc5c(c4)OCO5)C(=O)[C@@H]3CC[C@@H]12`, the composite z-score in test [1] is 0.0648 (inactive); in the test on XIP peptide (Xip251-270), 0.353. Also, the figures for the z-score in test [2] and in test [3] were -0.522 and -0.682 (inactive), respectively.

In the case of `COc1ccc(O[C@H]2C=C[C@@H](c3ccccc3)O[C@@H]2COC(=O)N2CCCCC2)cc1`, the composite z-score in test [1] is -0.275 (inactive); in the test on XIP peptide (Xip251-270) it was -0.216. For the same molecule, the z-score in test [2] was -0.43; in test [3], -3.83 (inactive).

Turning to `CO[C@H]1COC(=O)[C@@H]2CCCN2C(=O)[C@@H](C)COC(=O)CC=C[C@@H]1C`, the composite z-score is -0.0014 (inactive) in test [1] and 0.371 in the test with XIP peptide (Xip251-270). The z-score was 1.2 in test [2] and -0.54 (inactive) in test [3].

For the molecule `COC(=O)[C@H](C)NC(=O)[C@@H](C)CO`, the composite z-score in test [1] is 0.316 (inactive); in the test with XIP peptide (Xip251-270), 0.332. The z-score in test [2] is -0.613; in test [3] it was -1.61 (inactive).

Take `CCOC(=O)CCN1C(=O)[C@H]2[C@H]3[C@H](O)[C@H](O)CC(=NOCc4ccccc4)[C@@H]3CC[C@H]2C1=O`: the composite z-score in test [1] was 0.204 (inactive); with XIP peptide (Xip251-270) it was 0.635. Moreover, the results for the z-score in test [2] and in test [3] were 0.226 and -4.34 (inactive), respectively.

For `COC(=O)[C@@H]1CC[C@H](C)[C@@H](c2ccc(C)cc2)N1C(=O)c1ccc(C=NOC[C@@H](O)COCc2ccco2)cc1`, the figures for the composite z-score (in test [1]; in the test with XIP peptide (Xip251-270)) were -0.484 (inactive) and -1.03, respectively. For the same molecule, the z-score in test [2] is -2.31; in test [3], -6.19 (inactive).

As for `CC(CCN1CCCCc2nc(C)c(C)cc21)=NOC(C)CN1CCCCc2nc(C)c(C)cc21` (configuration not stated), the figures for the composite z-score (in test [1]; in the test with XIP peptide (Xip251-270)) were 0.29 (inactive) and 0.805, respectively. Besides, the results for the z-score in test [2] and in test [3] were -0.883 and -5.75 (inactive), respectively.

Consider `C=CC[C@@H]1C=C[C@H](ON=C(C)CCN2CCc3nc(CC)c(CC)cc3C2)[C@@H](CO)O1`, for which the composite z-score in test [1] is 0.0621 (inactive); with XIP peptide (Xip251-270), -0.0738. Moreover, the z-score in test [2] is -0.163; in test [3], -5.51 (inactive).

Consider `C=CC[C@@H]1C=C[C@H](ON=Cc2ccc(C(=O)N3[C@H](c4ccc(C)cc4)[C@@H](C)CC[C@H]3C(=O)OC)cc2)[C@@H](CO)O1`, for which the composite z-score in test [1] is -0.27 (inactive); with XIP peptide (Xip251-270), 0.379. The z-score in test [2] was 0.495; in test [3], -6.28 (inactive).

On to `O=C1CCCC2OC12C(O)CCc1ccccc1` (configuration not stated), for which the results for the composite z-score (in test [1]; in the test with XIP peptide (Xip251-270)) were -0.128 (inactive) and -0.213, respectively. Further, the z-score is 0.307 in test [2] and -0.663 (inactive) in test [3].

As to `CO[C@@H]1COC(=O)CCC[C@@H](C)[C@H](OC)COC(=O)CCC[C@H]1C`, the composite z-score was -0.201 (inactive) in test [1] and 0.201 with XIP peptide (Xip251-270). For the same molecule, the z-score in test [2] is -0.0787; in test [3] it was -1.03 (inactive).
